Results filed as inconclusive are left out. Calls of active or inactive are those of the source. Calls come from the whole dose curve; as a rule, active = well fitted cell-killing curve with a large enough effect; inconclusive = small, poorly fitted or top-dose-only effect, or effect the other way; inactive = flat fitted curve, though single readings scatter.
Columns and labels:
Experiment in all cases: Primary qHTS to identify gynecologic anti-cancer compounds using libraries of approved drugs and bioactive compounds (AID 1345084); note: nearly all actives have a fitted effect of over 55% in size
C33A = conditions: Gynecologic cancer cell panel viability, ATPlite luminescence, 48 h; series mostly up to 57.5 µM
How it was run: (§1)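 Luminescence from the ATPlite ATP-monitoring reagent indicates viable cell number; lower signal means cytotoxicity. Cells received compound 16 h after seeding and were exposed for 48 h across five concentrations.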

CAOV3 = conditions: Gynecologic cancer cell panel viability, ATPlite luminescence, 48 h; series mostly up to 57.5 µM
How it was run: as §1

CASKI = conditions: Gynecologic cancer cell panel viability, ATPlite luminescence, 48 h; series mostly up to 57.5 µM
How it was run: as §1

Es-2 = conditions: Gynecologic cancer cell panel viability, ATPlite luminescence, 48 h; series mostly up to 57.5 µM
How it was run: as §1

HeLa = conditions: Gynecologic cancer cell panel viability, ATPlite luminescence, 48 h; series mostly up to 57.5 µM
How it was run: as §1

Hek293T = conditions: Gynecologic cancer cell panel viability, ATPlite luminescence, 48 h, control line for the selectivity index; series mostly up to 57.5 µM
How it was run: as §1

JEG-3 = conditions: Gynecologic cancer cell panel viability, ATPlite luminescence, 48 h; series mostly up to 57.5 µM
How it was run: as §1

OV90 = conditions: Gynecologic cancer cell panel viability, ATPlite luminescence, 48 h; series mostly up to 57.5 µM
How it was run: as §1

PA-1 = conditions: Gynecologic cancer cell panel viability, ATPlite luminescence, 48 h; series mostly up to 57.5 µM
How it was run: as §1

SKOV3 = conditions: Gynecologic cancer cell panel viability, ATPlite luminescence, 48 h; series mostly up to 57.5 µM
How it was run: as §1

Tov-21-G = conditions: Gynecologic cancer cell panel viability, ATPlite luminescence, 48 h; series mostly up to 57.5 µM
How it was run: as §1

Tov112D = conditions: Gynecologic cancer cell panel viability, ATPlite luminescence, 48 h; series mostly up to 57.5 µM
How it was run: as §1
% is set by controls: 0 for no effect and ±100 for the full control effect.

C[C@@H]1[C@H](O)[C@@H]2OC(=O)C3=C2[C@H](CCC3)[C@@]12C[C@@H](c1ccoc1)OC2=O
inactive: Potency (C33A) | Potency (CAOV3) | outcome (CASKI) | Potency (Es-2) | Potency (HeLa) | Potency (Hek293T) | Potency (JEG-3) | Potency (OV90) | Potency (PA-1) | Potency (SKOV3) | Potency (Tov-21-G) | Potency (Tov112D)

C=CCc1cc(OC)c(OC(C)C(O)c2ccc(O)c(OC)c2)c(OC)c1 (centres undefined)
inactive: Potency (C33A) | Potency (CAOV3) | outcome (CASKI) | Potency (Es-2) | Potency (HeLa) | Potency (Hek293T) | Potency (JEG-3) | Potency (OV90) | Potency (PA-1) | Potency (SKOV3) | Potency (Tov-21-G) | Potency (Tov112D)

CC(=O)OC1CC(C(C)(C)O)OC2CCC3(C)OC4=C(C(=O)C=C5C(C)C(OC(C)=O)C6(C)C(C)OC546)C(O)C3C12C (centres undefined)
inactive: Potency (C33A) | Potency (CAOV3) | outcome (CASKI) | Potency (Es-2) | Potency (HeLa) | Potency (Hek293T) | Potency (JEG-3) | Potency (OV90) | Potency (PA-1) | Potency (SKOV3) | Potency (Tov-21-G) | Potency (Tov112D)

C=C1CC2C3(C)C=CC(=O)OC(C)(C)C3CC(OC(C)=O)C2(C)C2C(=O)OC(C)C(=O)C12C (centres undefined)
inactive: Potency (C33A) | Potency (CAOV3) | outcome (CASKI) | Potency (Es-2) | Potency (HeLa) | Potency (Hek293T) | Potency (JEG-3) | Potency (OV90) | Potency (PA-1) | Potency (SKOV3) | Potency (Tov-21-G) | Potency (Tov112D)

Cc1oc2nc3c(c(NC(=O)CN4CCCC4=O)c2c1C)CCCC3
inactive: Potency (C33A) | Potency (CAOV3) | outcome (CASKI) | Potency (Es-2) | Potency (HeLa) | Potency (Hek293T) | Potency (JEG-3) | Potency (OV90) | Potency (PA-1) | Potency (SKOV3) | Potency (Tov-21-G)

O=C(C[C@@H]1C(C(=O)O)=CO[C@@H](O[C@@H]2O[C@H](CO)[C@@H](O)[C@H](O)[C@H]2O)/C1=C\CO)OCCc1ccc(O)cc1
inactive: Potency (C33A) | Potency (CAOV3) | outcome (CASKI) | Potency (Es-2) | Potency (HeLa) | Potency (Hek293T) | Potency (JEG-3) | Potency (OV90) | Potency (PA-1) | Potency (SKOV3) | Potency (Tov-21-G) | Potency (Tov112D)

Cc1occc(=O)c1O[C@@H]1O[C@H](CO)[C@@H](O)[C@H](O)[C@H]1O
inactive: Potency (C33A) | Potency (CAOV3) | outcome (CASKI) | Potency (Es-2) | Potency (HeLa) | Potency (Hek293T) | Potency (JEG-3) | Potency (OV90) | Potency (PA-1) | Potency (SKOV3) | Potency (Tov-21-G) | Potency (Tov112D)

CC(=O)OC(C)C(C)(O)C(=O)O[C@@H]1CC[C@]2(C)CC(=O)C(=C(C)C)C[C@H]2[C@]1(C)OC(C)=O (some centres undefined)
inactive: Potency (C33A) | Potency (CAOV3) | outcome (CASKI) | Potency (Es-2) | Potency (HeLa) | Potency (Hek293T) | Potency (JEG-3) | Potency (OV90) | Potency (PA-1) | Potency (SKOV3) | Potency (Tov-21-G) | Potency (Tov112D)

Cc1cccc(-c2nn3c(c2-c2ccnc4ccc(C(N)=O)cc24)CCC3)n1
inactive: Potency (C33A) | Potency (CAOV3) | outcome (CASKI) | Potency (Es-2) | Potency (HeLa) | Potency (Hek293T) | Potency (JEG-3) | Potency (OV90) | Potency (PA-1) | Potency (SKOV3) | Potency (Tov-21-G)

C=C1C2CCC3CC2(CC(O)C2(O)C1CC(OC1OC(CO)C(O)C(O)C1O)C2(C)C)CC3(C)O (centres undefined)
inactive: Potency (C33A) | Potency (CAOV3) | outcome (CASKI) | Potency (Es-2) | Potency (HeLa) | Potency (Hek293T) | Potency (JEG-3) | Potency (OV90) | Potency (PA-1) | Potency (SKOV3) | Potency (Tov-21-G) | Potency (Tov112D)

O=C(Cc1ccccc1)OC[C@H]1O[C@H](O[C@H]2O[C@H](CO)[C@@H](O)[C@H](O)[C@H]2O)[C@H](O)[C@@H](O)[C@@H]1O
inactive: Potency (C33A) | Potency (CAOV3) | outcome (CASKI) | Potency (Es-2) | Potency (HeLa) | Potency (Hek293T) | Potency (JEG-3) | Potency (OV90) | Potency (PA-1) | Potency (SKOV3) | Potency (Tov-21-G) | Potency (Tov112D)

CC1=CC(=O)C(=C(C)C)CC2C(C)(O)CCC12O (centres undefined)
inactive: Potency (C33A) | Potency (CAOV3) | outcome (CASKI) | Potency (Es-2) | Potency (HeLa) | Potency (Hek293T) | Potency (JEG-3) | Potency (OV90) | Potency (PA-1) | Potency (SKOV3) | Potency (Tov-21-G) | Potency (Tov112D)

COc1cccc(C)c1C(=O)O[C@@H]1C[C@H](O[C@H]2[C@H](O)C[C@H](O[C@@H]3CCC[C@H]4[C@H]3C=C[C@@H]3CCCC/C=C/[C@H]5C=C(C(=O)O)[C@@H](C)C[C@@]56OC(=O)C(=C6O)OC(=O)[C@@]34C)O[C@@H]2C)O[C@H](C)[C@H]1O
inactive: activity change, negative = cytotoxicity (C33A) 10.8% [at 11.6 µM] | activity change, negative = cytotoxicity (CAOV3) 3.73% [at 11.6 µM] | activity change, negative = cytotoxicity (CASKI) 10.4% [at 11.6 µM] | activity change, negative = cytotoxicity (Es-2) 4.28% [at 11.6 µM] | activity change, negative = cytotoxicity (HeLa) 1.33% [at 11.6 µM] | activity change, negative = cytotoxicity (Hek293T) 3.45% [at 11.6 µM] | activity change, negative = cytotoxicity (JEG-3) -0.859% [at 11.6 µM] | activity change, negative = cytotoxicity (OV90) 2.5% [at 11.6 µM] | activity change, negative = cytotoxicity (PA-1) 9.36% [at 11.6 µM] | activity change, negative = cytotoxicity (SKOV3) 18.8% [at 11.6 µM] | activity change, negative = cytotoxicity (Tov-21-G) 11.1% [at 11.6 µM] | activity change, negative = cytotoxicity (Tov112D) -1.83% [at 11.6 µM]

Source: PubChem BioAssay (NCATS)
